Compound activity deposited in PubChem by National Center for Advancing Translational Sciences (NCATS).
MARV entry inh = inhibitors of Marburg virus binding or cell entry; Marburg virus pseudotyped entry inhibition, cell reporter; Potency, µM (titrated, usually from 37.8 µM), inactives show top-dose activity change, negative = inhibition, most hits filed as inhibitors; 1.8% of 300,000 active; calls by dose curve; tested in HEK293 cells; also: potency is read from the fitted curve at half-maximal effect
HCMV inh = human cytomegalovirus inhibition. AID 1259415. 4.5% of 410,000 active. HFF cells, HCMV-luciferase reporter, 72 h; active compounds read low. activity change, negative = inhibition, % at 57.5 µM; in the data active = activity change below about -60%; inconclusive = no clear call, values can overlap the other calls; inactive = above about -39%
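Luciferase read-out from HCMV-luciferase-infected HFFs (MOI 1 PFU/cell) 72 h post infection at 37C; compounds added after 16 h cell attachment; activity normalized between buffer-only basal and Salinomycin (10uM) inhibitor controls.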
Pf growth 96h = P. falciparum growth inhibition at 96 hour, primary screen for plastid delayed-death inhibitors. Potency, µM (series often up to 28.7 µM), without a hit: at the top dose activity change, negative = inhibition, actives largely listed as inhibitors. P. falciparum luciferase reporter growth, 96 h. 6.9% of 320,000 active. AID 504834; also: potency is read from the fitted curve at half-maximal effect
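Parasite growth measured via integrated firefly luciferase reporter in P. falciparum. Infected erythrocytes at 2% hematocrit, 0.05% parasitemia final were treated 96 hours at 37 C under 5% CO2, and luminescence was read.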
Lassa entry inh = blocks Lassa virus binding to or entry into cells; 1.2% of 300,000 active; Potency, µM (top dose mostly 37.9 µM), for the others: top-dose activity change, negative = inhibition, actives largely listed as inhibitors; Lassa virus pseudotype entry inhibition, cell reporter; calls by dose curve; tested in HEK293 cells; also: potency is read from the fitted curve at half-maximal effect; nearly all actives have a fitted effect of over 50% in size
Pf growth 48h = inhibits P. falciparum growth in the first generation, 48 h; P. falciparum luciferase growth in erythrocytes, 48 h; 5.9% of 310,000 active; Potency, µM (titrated, usually from 28.7 µM), inactives show at the top dose activity change, negative = inhibition, most hits filed as inhibitors; also: potency is read from the fitted curve at half-maximal effect
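Here the parasites carry a stable luciferase gene and grow inside erythrocytes in Albumax-based RPMI medium with compound for one erythrocytic cycle. Activity is scored as loss of luminescent signal.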
HCV inhibitor = inhibitors of hepatitis C virus infection. 3.4% of 340,000 active. Huh7.5.1 HCVcc-Cre infection, luciferase reporter, 44 h. Potency, µM (titrated, usually from 41.8 µM), for inactives: at the top dose activity change, negative = inhibition, actives largely listed as inhibitors; also: potency is read from the fitted curve at half-maximal effect
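HCVcc-Cre virus at an moi near 0.5 was added right after compound to cells cultured 4 h from seeding (1,000 cells/well). Luciferase activity was determined 44 h later, 15 min after substrate addition at RT.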
Active calls of the source: *; ? = inconclusive; . = not tested or not shown; [ ] = dose if it differs, or a comment. The list is not random: actives were taken first. Their share in the collection is about 14%. Unless noted, calls follow the shape of the dose curve; as a rule, active = well fitted inhibition curve with a large enough effect; inconclusive = small, poorly fitted or top-dose-only effect, or another doubt; inactive = no such curve, though single readings can be large or run the other way. % is scaled to controls: 0 for no effect and ±100 for the full control effect.

SMILES	MARV entry inh	HCMV inh	Pf growth 96h	Lassa entry inh	Pf growth 48h	HCV inhibitor
COc1ccc2oc(=O)c(-c3csc(-c4ccc(Br)cc4)n3)cc2c1	.	24	.	14%[46.1 µM]	.	.
CCn1c(=O)cc(OCC(=O)N(C)c2ccc(OC)cc2)c2ccccc21	-14%[46.1 µM]	-72*	.	-1%[46.1 µM]	.	.
CC(C)CC(COCc1cccc(Cl)c1)N1CCN(C(=O)c2cccc(C(F)(F)F)c2)CCC1=O (configuration not stated)	?	2	10µM*	?	?	3%[8.37 µM]
CCc1nc(SCc2ccc(C(=O)OC)o2)c2c(=O)n(C)c(=O)n(C)c2n1	.	5	2.6µM*	.	8.3µM*	?
CCN(CC)S(=O)(=O)c1ccc(C(=O)NCc2cccs2)cc1	10%	-23	-17%	2.9µM*	-12%	-10%
COc1cc2c(cc1OC)C(c1ccc(Cl)cc1)N(c1cccc(C#N)c1)C(=O)C2 (configuration not stated)	-45%[46.1 µM]	14	.	?	.	.
Cn1c(=O)c2c(c3ccccc31)OC(=O)CC2c1cccc(F)c1 (configuration not stated)	-22%[46.1 µM]	12	.	-17%[46.1 µM]	.	.
CCN(CC)c1nc2c3c(nc4c(c3c1C#N)CC(=O)N4c1ccc(Cl)cc1)NC(C)=N2	?	0	4.7µM*	-7%	17µM*	?
CCOC(=O)C[n+]1c(C)csc1C	-3%	-4	-13%	0%	-1%	0%
Cc1nc(N2CCN(C(=O)c3ccco3)CC2)c2c3c(sc2n1)CCC3	10µM*	-65*	.	?	?	?
COc1cc(OC)c2ccc(=O)oc2c1C(CC(=O)N1CCN(c2ccccc2)CC1)c1ccc2c(c1)OCO2 (configuration not stated)	.	12	13µM*	.	12µM*	?
Nc1ccc2cc3ccccc3cc2c1	.	13	.	.	.	?
O=C(c1coc2ccc(O)cc12)C1CC1	0%	-9	8.3µM*	1%	40%	-7%
CC(OC(=O)c1ccc2c(c1)OCO2)C(=O)NC1CCCCC1 (configuration not stated)	.	-17	.	.	.	.
COc1ccc(-c2sc(Nc3ccccc3)n[n+]2-c2ccc(F)cc2)c(C)c1C	.	-9	10µM*	.	?	-18%
CCOC(=O)c1cc(-c2ccc(OC)cc2)n(CCC(=O)NCc2ccc(OC)cc2)c1C	.	13	.	-23%[46.1 µM]	.	.
O=S(=O)(c1ccc(S(=O)(=O)N2CCN(Cc3ccccc3)CC2)cc1)N1CCOCC1	5%	.	?	.	-10%	.
CCc1ccc(OCC(=O)Nc2cc3oc4ccccc4c3cc2OC)c(Br)c1	?	19	.	-4%[46.1 µM]	.	.
O=C(Nc1cccc(C(F)(F)F)c1)C12CC3CC(CC(C3)C1)C2	9%	-5	-7%	1%	13µM*	7%
COc1cc(OC)cc(C(=O)Nc2nnc3n2CCS3)c1	.	-15	.	-21%[46.1 µM]	.	.
c1ccc(COc2ncnc3c2ncn3CCCNCc2cccs2)cc1	.	-23	.	.	.	.
CCOc1ccccc1Nc1ccnc2cc(Cl)ccc12	?	?	21%	10µM*	2.6µM*	?
O=C(CCCN1C(=O)/C(=C/c2ccccc2)SC1=S)NCCCn1ccnc1	.	-98*	9.3µM*	.	?	-17%
COc1ccc(C2CC(c3cccs3)=NN2C(=O)c2ccco2)cc1OC (configuration not stated)	?	?	0.13µM*	-26%[46.1 µM]	0.26µM*	-19%
COc1cc(Cl)c(S(=O)(=O)NCCN2CCOCC2)cc1Cl	1%	-19	.	23%	13%	15%
SMILES	MARV entry inh	HCMV inh	Pf growth 96h	Lassa entry inh	Pf growth 48h	HCV inhibitor
CCOc1ccc(NC(=O)CN(c2ccc(CC)cc2)S(=O)(=O)c2c(C)noc2C)cc1	.	-7	.	-10%[46.1 µM]	.	.
CCn1cc(Cl)c(C(=O)Nc2ccc3c(c2)OCCO3)n1	10µM*	56	14%	?	246%	-14%
O=C(Cn1c(=O)nc(-c2ccccc2)c2ccccc21)NCc1ccc(Cl)cc1	.	-94*	.	?	.	.
CCCCC(=O)Nc1c2c(nn1-c1ccc(C)cc1)CS(=O)(=O)C2	3%[46.1 µM]	-13	?	0%[46.1 µM]	-3%	17%
CC(C)Cn1c(N)c(C(=O)COC(=O)c2cccc(Cl)c2)c(=O)n(C)c1=O	?	-1	33%	?	6%	2.2µM*
COc1cccc(C=C(C(C)=O)C(=O)c2ccccc2)c1	.	4	.	.	.	.
C(=C\c1ccccc1)/C=N/Nc1nc2ccccc2[nH]1	?	-18	3.3µM*	0%	?	-2%
COC(=O)C1=C(C)NC(C)=C(C(=O)OCCCN2CCC(c3ccccc3)(c3ccccc3)CC2)C1c1cccc([N+](=O)[O-])c1 (configuration not stated)	.	.	15µM*	.	1.5µM*	.
Oc1ccc(N=Nc2ccc3c(c2)OCCO3)c2ncccc12	.	-103*	1µM*	.	?	?
CCN(CC(=O)Nc1cc(Cl)ccc1C)C(=O)C1CCCCC1	?	-61*	-25%	3%	-6%	9%
COc1ccc(OCC2CN(C3CCCC3)S(=O)(=O)CCO2)cc1 (configuration not stated)	.	-18	.	.	.	.
Cc1ccc(S(=O)(=O)NCc2ccc(C(=O)N3CCc4ccccc4C3)cc2)cc1	?	?	6.6µM*	-25%	?	?
Cc1cccnc1NC(=O)c1c(O)c2ccccc2n(C)c1=O	13%	18	26%	24%	31%	7%
O=[N+]([O-])c1cccc(/C=C/c2ccncc2)c1	?	-4	10%	?	-20%	?
O=C(CN1CCCC1)NCc1ccccc1	.	-13	13µM*	.	-162%	10%
O=C1c2ccccc2C2(c3ccccc3)N1CCN2C(=O)C(Cl)(Cl)Cl (configuration not stated)	?	?	0.83µM*	-26%	.	-5%
CCN(CC(=O)NCc1ccc(Cl)cc1)C(=O)CCOc1ccccc1C	-9%	-18	-7%	-25%	-14%	?
CCC(=O)N/N=C/c1ccc(-c2ccc(Cl)cc2)o1	11%[46.1 µM]	69	?	11%	51%	-16%
O=C(CN1CCN(Cc2ccccc2)C1=O)NCCCN1CCOCC1	.	32	2.9µM*	.	.	11%
CCOC(=O)c1c(C)oc2nc(C)nc(NCc3ccccc3Cl)c12	.	0	.	2%[46.1 µM]	.	.
